Experimental data: PubChem BioAssay (NCI)
This is part of a sample that, as a whole, favours compounds with a hit. Of some 79,000 tested, about 15% had one in any assay. Active and inactive are the calls of the source. No stated cut-off is given here; in the data, active means growth inhibition above about 70%; inactive means the rest.

How the values were obtained:
[1] = NCI Yeast Anticancer Drug Screen. Data for the wt1 strain (AID 149);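 further: 0% = growth of vehicle-treated wt1 cultures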; conditions: S. cerevisiae wt1 strain (SPY 50644) growth inhibition, stronger effect = higher value
Outline: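 Yeast wt1 strain exposed to compounds; growth inhibition measured relative to vehicle-treated controls.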

[2] = NCI Yeast Anticancer Drug Screen. Data for the rad50EPP+ strain (AID 151);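 further: 0% = growth of vehicle-treated control cultures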; conditions: S. cerevisiae rad50 mutant strain, stronger effect = higher value
Outline: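 Compounds were applied to the rad50EPP+ yeast strain, which bears a defined DNA repair alteration, and growth inhibition was determined relative to vehicle-treated cultures.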

[3] = NCI Yeast Anticancer Drug Screen. Data for the mgt1 strain (AID 153); conditions: S. cerevisiae mgt1 mutant growth inhibition, stronger effect = higher value
Outline: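 Strain: mgt1 yeast, one of a set carrying defined DNA damage repair or cell cycle control alterations. Compound-treated growth compared with vehicle.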

[4] = NCI Yeast Anticancer Drug Screen. Data for the rad50 strain (AID 155);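 further: 0% = growth of vehicle-only cultures of the same strain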; conditions: S. cerevisiae rad50 strain growth inhibition, stronger effect = higher value
Outline: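 Yeast carrying a defined DNA repair defect were exposed to test compounds, and growth was compared with vehicle-treated controls to give percent inhibition.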

[5] = NCI Yeast Anticancer Drug Screen. Data for the mec2-1 strain (AID 157); conditions: S. cerevisiae mec2-1 strain, stronger effect = higher value
Outline: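 Strain: mec2-1 (DNA repair/cell cycle alteration). Compound exposure, then growth measured; inhibition expressed relative to vehicle.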

[6] = NCI Yeast Anticancer Drug Screen. Data for the rad14 strain (AID 159);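 further: 0% = growth of vehicle-treated control cultures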; conditions: S. cerevisiae rad14 strain growth inhibition, stronger effect = higher value
Outline: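 Yeast cells carrying a defined DNA-repair defect were exposed to compounds, and growth inhibition was calculated relative to vehicle-treated control cultures.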

[7] = NCI Yeast Anticancer Drug Screen. Data for the sgs1 mgt1 strain (AID 161);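 further: 0% = growth of cultures given vehicle only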; conditions: S. cerevisiae sgs1 mgt1 strain, stronger effect = higher value
Outline: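 Test agents were incubated with a DNA-repair-mutant yeast strain. Growth was then read and compared against vehicle-treated controls.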

[8] = NCI Yeast Anticancer Drug Screen. Data for the CLN2oe strain (AID 163);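 further: 0% = growth of vehicle-only control cultures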; conditions: S. cerevisiae CLN2oe strain, stronger effect = higher value
Outline: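 Growth of a genetically modified yeast strain is measured after compound exposure and compared with cultures given vehicle alone.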

[9] = NCI Yeast Anticancer Drug Screen. Data for the cln2 rad14 strain (AID 165);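 further: 0% = growth equal to vehicle treated cultures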; conditions: S. cerevisiae cln2 rad14 strain, stronger effect = higher value
Outline: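 Compounds are applied to the cln2 rad14 yeast strain, and growth is then compared with that of vehicle-treated cultures to give inhibition.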

[10] = NCI Yeast Anticancer Drug Screen. Data for the bub3 strain (AID 167); conditions: S. cerevisiae bub3 mutant strain, stronger effect = higher value
Outline: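 Compounds were applied to a genetically altered yeast strain carrying a cell-cycle control defect. Growth inhibition was scored against vehicle-treated controls.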

[11] = NCI Yeast Anticancer Drug Screen. Data for the wt2 strain (AID 169);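 further: 0% = growth of vehicle-treated yeast cultures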; conditions: S. cerevisiae wt2 strain growth inhibition, stronger effect = higher value
Outline: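 This strain belongs to a panel of yeast strains with defined genetic alterations in DNA damage repair or cell cycle control. Compounds are applied, and growth inhibition is measured against vehicle-treated cultures.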

[12] = NCI Yeast Anticancer Drug Screen. Data for the mlh1 strain (AID 171);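 further: 0% = growth of vehicle-treated control cultures of the same strain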; conditions: S. cerevisiae mlh1 strain growth inhibition, stronger effect = higher value
Outline: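 Growth of the mutant yeast strain after compound exposure, expressed as inhibition relative to vehicle-only controls.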

[13] = NCI Yeast Anticancer Drug Screen. Data for the sgs1 strain (AID 173);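 further: 0% = growth of vehicle-only control cultures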; conditions: S. cerevisiae sgs1 mutant, stronger effect = higher value
Outline: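 Growth of a yeast strain bearing a defined genetic alteration is measured after compound treatment. Inhibition is expressed relative to vehicle-only controls.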

[14] = NCI Yeast Anticancer Drug Screen. Data for the mlh1 rad18 strain (AID 175); conditions: S. cerevisiae mlh1 rad18 strain growth inhibition, stronger effect = higher value
Outline: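 Read-out is yeast growth inhibition, calculated against vehicle-only controls. The compound was applied to a strain engineered with DNA damage repair alterations.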

[15] = NCI Yeast Anticancer Drug Screen. Data for the rad18 strain (AID 177); conditions: S. cerevisiae rad18 mutant growth inhibition, stronger effect = higher value
Outline: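 Growth of the mutant yeast strain after compound exposure, normalised to vehicle-only cultures.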

[16] = at 5.0 µM (retest, dose inferred, filed as 0.5)
[17] = at 50.0 µM (retest, dose inferred, filed as 5.0)

Measured: growth inhibition

c1cncc(C(Nc2cccc3cccnc23)Nc2cccc3cccnc23)c1
inactive: [1]; at 1.2 µM 0% | [1]; at 3.7 µM 0% | [1]; at 11.0 µM 1% | [1]; at 33.0 µM 2% | [1]; at 100.0 µM 0% | [2]; at 1.2 µM 1% | [2]; at 3.7 µM 14% | [2]; at 11.0 µM 31% | [2]; at 33.0 µM 47% | [2]; at 100.0 µM 55% | [3]; at 1.2 µM 4% | [3]; at 3.7 µM 1% | [3]; at 11.0 µM 3% | [3]; at 33.0 µM -70% | [3]; at 100.0 µM -45% | [4]; at 1.2 µM -103% | [4]; at 3.7 µM 52% | [4]; [16] 25% | [4]; at 11.0 µM 61% | [4]; [17] 44% | [5]; at 1.2 µM 2% | [5]; at 3.7 µM 1% | [5]; [16] -26% | [5]; at 11.0 µM 5% | [5]; at 33.0 µM 12% | [5]; [17] -2% | [5]; at 50.0 µM 44.8% | [5]; at 100.0 µM 15% | [6]; at 1.2 µM 0% | [6]; at 3.7 µM 9% | [6]; at 11.0 µM 15% | [6]; at 33.0 µM 25% | [6]; at 100.0 µM 47% | [7]; [16] 28% | [7]; [17] 53% | [7]; at 50.0 µM 54.4% | [8]; at 1.2 µM 6% | [8]; at 3.7 µM 3% | [8]; at 11.0 µM 3% | [8]; at 33.0 µM 3% | [8]; at 100.0 µM 2% | [9]; [16] 1% | [9]; [17] 6% | [9]; at 50.0 µM 27.9% | [10]; at 1.2 µM 1% | [10]; at 3.7 µM 4% | [10]; [16] -10% | [10]; at 11.0 µM -7% | [10]; at 33.0 µM -11% | [10]; [17] -12% | [10]; at 50.0 µM -13.8% | [10]; at 100.0 µM -8% | [11]; at 1.2 µM 0% | [11]; at 3.7 µM 9% | [11]; at 11.0 µM 0% | [11]; at 33.0 µM 2% | [11]; at 100.0 µM -1% | [12]; at 1.2 µM 3% | [12]; at 3.7 µM 1% | [12]; at 11.0 µM 1% | [12]; at 33.0 µM 4% | [12]; at 100.0 µM 2% | [13]; at 1.2 µM 11% | [13]; at 3.7 µM 39% | [13]; at 11.0 µM 59% | [13]; at 33.0 µM 64% | [13]; at 100.0 µM 62% | [14]; [16] 25% | [14]; [17] 40% | [15]; at 1.2 µM 36%
active: [4]; at 33.0 µM 76% | [4]; at 50.0 µM 75.8% | [4]; at 100.0 µM 81% | [14]; at 50.0 µM 77.2% | [15]; at 3.7 µM 89% | [15]; at 11.0 µM 92% | [15]; at 33.0 µM 94% | [15]; at 100.0 µM 94%
